Values without a mark were called inactive. Results filed as inconclusive are left out. Activity calls are given as the source filed them. Unless noted, calls come from the whole dose curve; as a rule, active = well fitted curve in the direction sought with a large enough effect in the repeat runs; inconclusive = weak or mixed curves; inactive = no such curve, though single readings can be large; an effect the other way counts as inactive or inconclusive.

The nature of test [1]: A CellTox Green Cytotoxicity Assay to monitor cytotoxicity in HepG2 cells - 0 hour (AID 1224882). Note: nearly all actives have a fitted effect of over 35% in size. In short, it runs like this:
(§1)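 Read-out is fluorescence of a cyanine dye excluded from live cells that stains DNA of dead HepG2 cells, with signal proportional to cytotoxicity. Plates were read at 0, 8, 16, 24, 32 and 40 h after compound addition.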

Test [2] is described as follows: A CellTox Green Cytotoxicity Assay to monitor cytotoxicity in HepG2 cells - 32 hour (AID 1224883). Note: nearly all actives have a fitted effect of over 50% in size. The essentials: as §1
A short description of test [3]: A CellTox Green Cytotoxicity Assay to monitor cytotoxicity in HEK293 cells - 8 hour (AID 1224884). Note: nearly all actives have a fitted effect of over 35% in size. In short, it runs like this:
(§2)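 Nonlytic real-time cytotoxicity: HEK293 + CellTox Green reagent plated, 5 h preincubation, pintool compound addition (23 nL in DMSO), 37 C for 40 h, fluorescence measured at successive time points.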

Test [4] is described as follows: qHTS RealTime-Glo MT Cell Viability Assay in HepG2 cells - 16 hour (AID 1224885). Note: nearly all actives have a fitted effect of over 50% in size. The essentials:
(§3)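 Cells + NanoLuc/prosubstrate dispensed (600 cells/well) → 5 h at 37 C/5% CO2 → compounds in DMSO transferred → 40 h incubation at 37 C, luminescence read at 0, 8, 16, 24, 32, 40 h.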
Background: qHTS replaces the single test concentration by a dilution series.

Test [5] is described as follows: qHTS RealTime-Glo MT Cell Viability Assay in HEK293 cells - 24 hour (AID 1224886). Note: top concentration of the series differs between compounds; nearly all actives have a fitted effect of over 50% in size. In short, it runs like this:
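Tox21 10K qHTS, HEK293, 600 cells/well, RealTime-Glo reagent co-dispensed with cells; 5 h preincubation, compound by pintool, 37 C, luminescence at 0–40 h.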

Test [6] in a line: qHTS RealTime-Glo MT Cell Viability Assay in HEK293 cells - 8 hour (AID 1224887). Note: top concentration of the series differs between compounds; nearly all actives have a fitted effect of over 50% in size. In short, it runs like this: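 Cells were seeded together with NanoLuc luciferase and a prosubstrate that viable cells reduce to a luciferase substrate. After a 5 h incubation at 37 C/5% CO2, compounds were added and luminescence was measured repeatedly during 40 h of treatment.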
Test [7] is described as follows: A CellTox Green Cytotoxicity Assay to monitor cytotoxicity in HEK293 cells - 16 hour (AID 1224888). Note: nearly all actives have a fitted effect of over 35% in size. The essentials: as §2
Test [8] can be described thus: qHTS RealTime-Glo MT Cell Viability Assay in HepG2 cells - 0 hour (AID 1224889). Note: nearly all actives have a fitted effect of over 50% in size. In short, it runs like this: as §3
Test [9] can be described thus: A CellTox Green Cytotoxicity Assay to monitor cytotoxicity in HepG2 cells - 8 hour (AID 1224890). Note: nearly all actives have a fitted effect of over 45% in size. The essentials:
as §1

A short description of test [10]: qHTS assay to identify small molecule antagonists of the androgen receptor (AR) signaling pathway using the MDA cell line in the presence of 0.5 nM R1881 - cell viability counter screen (AID 1259242). Note: nearly all actives have a fitted effect of over 45% in size. The essentials:
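Counter screen for cytotoxicity run in the same wells as the AR antagonist reporter screen: MDA-kb2 cells were treated 16 hr with test compounds and 0.5 nM R1881, then live-cell protease activity was measured by fluorescence.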

Test [11] can be described thus: qHTS assay to identify small molecule HDAC inhibitors (AID 1259364). Note: top concentration of the series differs between compounds; nearly all actives have a fitted effect of over 45% in size. In short, it runs like this: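 Luminescence from a cell-permeant luminogenic class I/II HDAC substrate reports endogenous deacetylase activity in intact HCT-116 cells treated with compounds for 2 h.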
Test [12] can be described thus: qHTS assay to identify small molecule HDAC inhibitors - cell viability counter screen (AID 1259365). In short, it runs like this: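 Cytotoxicity was gauged in wild-type HCT-116 cells after a brief 2hr treatment with DMSO-dissolved compounds at 37C and 5% CO2, using CellTiter-Glo luminescence developed for 30min at room temperature.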
Test [13] can be described thus: qHTS assay to identify small molecule agonists of the sonic hedgehog signaling (Shh) pathway - cell viability counter screen (AID 1259366). Note: nearly all actives have a fitted effect of over 50% in size. The essentials:
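Stable Gli1-Luc NIH/3T3 clone, 2,000 cells/well. Compound exposure 24hr at 37C. Read-out: CellTiter-Fluor fluorescence.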

Test [14] in a line: qHTS assay to identify small molecule antagonists of the sonic hedgehog signaling (Shh) pathway - cell viability counter screen (AID 1259367). Note: nearly all actives have a fitted effect of over 55% in size. In short, it runs like this: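 Using CellTiter-Fluor, viability of Gli1-Luc reporter 3T3 cells is read by fluorescence in the wells used for the Shh luciferase assay. Treatment lasts 23 hr with conditioned medium, then reagent 1 hr at 37C.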

A short description of test [15]: qHTS assay to identify small molecule agonists of the sonic hedgehog signaling (Shh) pathway (AID 1259368; calls by dose curve;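 note: NIH/3T3-derived 3T3Gli1-Luc cells carrying a stable Gli1-driven firefly luciferase reporter; series mostly up to about 92 µM; nearly all actives have a fitted effect of over 15% in size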). The essentials: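 3T3Gli1-Luc (NIH/3T3 clone, stable Gli1-Luc); 4 hr pre-incubation, then cpd in DMSO 24 hr, 37 C/5% CO2; luciferase reagent 30 min RT; luminescence.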
A short description of test [16]: qHTS assay to identify small molecule antagonists of the sonic hedgehog signaling (Shh) pathway (AID 1259369; calls by dose curve; note: nearly all actives have a fitted effect of over 45% in size; note: potency is the fitted concentration of half-maximal effect). In short, it runs like this: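 3T3Gli1-Luc, conditioned-medium-stimulated, 24hr cpd, 37C/5% CO2; Gli1-driven firefly Luc luminescence after 30min RT with luciferase reagent. Cells plated 4hr before cpd.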
The nature of test [17]: qHTS assay to identify small molecule antagonists of the estrogen receptor alpha (ER-alpha) signaling pathway using the BG1 cell line in the presence of 0.1 nM 17-beta-estradiol - cell viability counter screen (AID 1259241). Note: nearly all actives have a fitted effect of over 40% in size. The essentials: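 Viability in VM7Luc4E2 cells after 22 hr compound exposure under 0.1 nM 17beta-estradiol stimulation, by CellTiter-Fluor.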
In test [18] the target is Androgen receptor (Homo sapiens) (UniProt P10275). The test is described as follows: qHTS assay to identify small molecule antagonists of the androgen receptor (AR) signaling pathway using the MDA cell line in the presence of 0.5 nM R1881 (AID 1259243). Note: nearly all actives have a fitted effect of over 50% in size. In short, it runs like this:
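Luciferase luminescence is the read-out: compounds are tested for suppressing 0.5 nM R1881-driven MMTV reporter activity in MDA-kb2 cells after 16 hr at 37C.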

The target in test [19] is Estrogen receptor (Homo sapiens) (UniProt P03372). The test is described as follows: qHTS assay to identify small molecule antagonists of the estrogen receptor alpha (ER-alpha) signaling pathway using the BG1 cell line in the presence of 0.1 nM 17-beta-estradiol (AID 1259244). Note: nearly all actives have a fitted effect of over 50% in size. The essentials:
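Cells: VM7Luc4E2, endogenous ER-alpha, 4x ERE-luc stable. Pre-culture 5 d, phenol red-free, charcoal-stripped FBS. Plated 24 h, compound + E2 0.1 nM final, 22 h 37C/5% CO2. Readout ONE-Glo luminescence.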

Test [20] can be described thus: qHTS assay to identify small molecule phospholipidosis (PLD) inducers (AID 1259344; active = well fitted curve in the direction sought with a large enough effect; an effect the other way counts as inactive or inconclusive). In short, it runs like this:
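Fluorescent phospholipid staining (LipidTOX Red) measured by automated microscopy in fixed HepG2 cells after 24 h treatment; nuclei counterstained with Hoechst 33342; amiodarone as reference inducer.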
% is set by controls: 0 for no effect and ±100 for the full control effect.

Estrogen receptor (Homo sapiens), sequence (P03372 whole entry, looked up): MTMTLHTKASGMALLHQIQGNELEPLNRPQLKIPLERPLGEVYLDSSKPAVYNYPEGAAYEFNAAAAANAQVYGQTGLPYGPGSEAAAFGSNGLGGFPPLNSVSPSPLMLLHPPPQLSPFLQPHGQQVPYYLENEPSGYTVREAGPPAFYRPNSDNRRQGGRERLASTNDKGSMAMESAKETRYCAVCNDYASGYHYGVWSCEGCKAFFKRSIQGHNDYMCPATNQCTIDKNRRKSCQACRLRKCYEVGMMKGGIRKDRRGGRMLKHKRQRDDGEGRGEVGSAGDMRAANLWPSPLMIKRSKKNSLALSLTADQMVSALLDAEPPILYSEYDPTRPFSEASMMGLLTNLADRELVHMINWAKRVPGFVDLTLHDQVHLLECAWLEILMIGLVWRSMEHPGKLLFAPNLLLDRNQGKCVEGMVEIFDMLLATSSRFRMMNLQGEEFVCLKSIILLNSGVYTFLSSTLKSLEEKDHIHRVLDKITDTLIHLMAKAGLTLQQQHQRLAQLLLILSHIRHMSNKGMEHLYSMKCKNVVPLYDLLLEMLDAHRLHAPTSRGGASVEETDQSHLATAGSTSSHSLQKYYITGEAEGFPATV
Androgen receptor (Homo sapiens), sequence (P10275 whole entry, looked up): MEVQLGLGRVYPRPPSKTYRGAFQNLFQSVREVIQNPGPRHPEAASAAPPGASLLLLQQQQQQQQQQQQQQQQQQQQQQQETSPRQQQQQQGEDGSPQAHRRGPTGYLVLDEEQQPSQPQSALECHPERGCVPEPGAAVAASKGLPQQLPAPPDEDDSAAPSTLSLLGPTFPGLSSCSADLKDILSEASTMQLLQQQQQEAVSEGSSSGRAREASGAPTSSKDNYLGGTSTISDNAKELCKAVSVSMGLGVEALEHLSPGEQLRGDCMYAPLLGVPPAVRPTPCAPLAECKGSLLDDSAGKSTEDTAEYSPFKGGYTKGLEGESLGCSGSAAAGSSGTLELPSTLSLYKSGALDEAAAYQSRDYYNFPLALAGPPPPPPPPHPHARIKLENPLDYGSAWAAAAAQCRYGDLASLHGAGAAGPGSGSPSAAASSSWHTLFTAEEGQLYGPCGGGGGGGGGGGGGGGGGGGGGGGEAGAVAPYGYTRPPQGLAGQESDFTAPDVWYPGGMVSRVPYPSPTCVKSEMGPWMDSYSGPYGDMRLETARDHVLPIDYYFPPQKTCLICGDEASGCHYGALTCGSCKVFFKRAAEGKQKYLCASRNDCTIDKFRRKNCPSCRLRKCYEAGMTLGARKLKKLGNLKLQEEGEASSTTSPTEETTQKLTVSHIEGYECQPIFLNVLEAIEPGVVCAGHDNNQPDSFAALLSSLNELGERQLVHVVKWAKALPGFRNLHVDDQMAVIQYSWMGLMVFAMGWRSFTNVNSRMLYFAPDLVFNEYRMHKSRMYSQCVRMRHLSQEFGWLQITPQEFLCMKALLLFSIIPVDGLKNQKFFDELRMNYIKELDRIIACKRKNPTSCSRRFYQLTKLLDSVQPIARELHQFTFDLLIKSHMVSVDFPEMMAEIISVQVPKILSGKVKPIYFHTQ

Regarding `CCOC(=O)c1ccccc1`, the Potency result in test [1], in [2], in [5], in test [6], in test [8] and in test [11] was “inactive” throughout. The Potency result in test [13], in test [14] and in [16] was “inactive” each time. The result in test [3], in [4], in test [7], in [9], in test [10] and in test [12] was inactive. Further, the compound was called inactive in test [15].
On to `O=C1CCCCCCCCCCCCCCO1`, for which the Potency result in test [1], in test [2], in [5], in test [6], in test [8] and in [11] was “inactive” in each case. Further, the Potency entry in test [13], in test [14] and in [16] was “inactive” in each case. Also, the outcome in [3], in test [4], in [7], in [9], in [17] and in test [10] was inactive. The compound was classed as inactive in test [15].
For the compound `O=S(=O)(O)c1cc(O)c(O)c(S(=O)(=O)O)c1`, the Potency result in [1], in test [2], in [5], in test [6], in test [8] and in test [18] was “inactive” each time. Besides, the Potency result in test [11], in test [13], in [14] and in [16] was “inactive” throughout. Moreover, the compound was called inactive in [3], in test [4], in test [7], in [9], in [10] and in test [19]. Moreover, the compound was classed as inactive in [12] and in test [15].
For `CN1CCC(=C2c3ccccc3CCc3cccnc32)CC1`, the Potency entry in [1], in test [2], in test [5], in [6], in [8] and in test [11] was “inactive” each time. Also, the compound was classed as inactive in [4], in test [7], in [9], in test [17], in test [10] and in test [19]. Besides, the compound was called inactive in test [12] and in [15]. Besides, the Potency in [16] is 13.3 µM (active).
Regarding `Cc1cc(C)c(N=Nc2c(O)c(S(=O)(=O)O)cc3cc(S(=O)(=O)O)ccc23)cc1C`, the cytotoxicity in test [1] was 2.93% [at 6.97 µM]. Also, the cytotoxicity increase was -2.71% [at 6.97 µM] in test [2], 0% [at 6.97 µM] in test [3] and 3.92% [at 6.97 µM] in test [9]. In addition, the activity change, negative = cytotoxic in test [4] was 0.476% [at 6.97 µM]. The values for the activity change in [7] and in [15] were 15.4% [at 6.97 µM] and -1.73% [at 8.39 µM], respectively. Further, the figures for the activity change, negative = cytotoxicity in test [8] and in test [17] were 4.39% [at 6.97 µM] and -12.4% [at 8.39 µM], respectively. In addition, the figures for the viability change, negative = cytotoxic in [10], in test [13] and in test [14] were -3.59% [at 8.39 µM], -2.37% [at 8.39 µM] and -9.99% [at 8.39 µM], respectively. Also, the figures for the activity change, negative = inhibition in test [19], in test [11] and in test [16] were -1.05% [at 8.39 µM], -2.59% [at 8.39 µM] and 9.78% [at 8.39 µM], respectively.
Turning to `C[N+]1(C)[C@@H]2CC(OC(=O)[C@H](CO)c3ccccc3)C[C@H]1[C@@H]1O[C@@H]12` (stereo partly drawn), the Potency result in test [1], in test [2], in test [11], in test [13], in test [14] and in test [16] was “inactive” throughout. The compound was called inactive in test [3], in test [7], in test [9], in test [17], in [10] and in [19]. Further, the compound was called inactive in test [20], in test [12] and in [15].
Consider `C=C(C)C(=O)OCC(O)CO` (stereo not drawn), for which the Potency result in test [1], in test [2], in test [5], in test [6], in [8] and in test [18] was “inactive” each time. In addition, the Potency entry in test [11], in [13], in [14] and in test [16] was “inactive” throughout. For the same compound, the result in test [3], in test [7], in [9], in test [17], in [10] and in test [12] was inactive. In addition, the compound was called inactive in test [15].
Turning to `[Ca+2]`, the Potency entry in [1], in [2], in test [5], in test [6], in [8] and in [11] was “inactive” each time. For the same compound, the Potency result in [13], in test [14] and in [16] was “inactive” in each case. Also, the outcome in [3], in test [7], in [9], in test [10], in [12] and in [15] was inactive.
In the case of `NO`, the Potency entry in test [1], in test [2], in test [5], in test [6], in test [8] and in test [11] was “inactive” throughout. Further, the Potency result in [13], in test [14] and in test [16] was “inactive” in each case. Further, the compound was classed as inactive in test [4], in test [7], in test [9], in test [17], in test [10] and in test [12]. The result in test [15] was inactive.
